# From publication PMC4336329 (PLoS ONE, 2015)
# Hit rate of the full screen: of about 310,000 compounds, about 14,000 (4.5%) showed an effect of 50% or more. The effect is printed as a negative number. The list comes from a sample in which strong results are over-represented; it also holds similar structures and randomly drawn compounds.
# Target: human ether-à-go-go-related gene (hERG) potassium channel (human, UniProt Q12809)
# Assay: primary screen, population patch clamp on CHO cells stably expressing hERG; higher = less effect of the substance
# 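Note: peak tail current of the secondary pulse compared with the same well before compound.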
# human ether-à-go-go-related gene (hERG) potassium channel, sequence (Q12809 whole entry, looked up): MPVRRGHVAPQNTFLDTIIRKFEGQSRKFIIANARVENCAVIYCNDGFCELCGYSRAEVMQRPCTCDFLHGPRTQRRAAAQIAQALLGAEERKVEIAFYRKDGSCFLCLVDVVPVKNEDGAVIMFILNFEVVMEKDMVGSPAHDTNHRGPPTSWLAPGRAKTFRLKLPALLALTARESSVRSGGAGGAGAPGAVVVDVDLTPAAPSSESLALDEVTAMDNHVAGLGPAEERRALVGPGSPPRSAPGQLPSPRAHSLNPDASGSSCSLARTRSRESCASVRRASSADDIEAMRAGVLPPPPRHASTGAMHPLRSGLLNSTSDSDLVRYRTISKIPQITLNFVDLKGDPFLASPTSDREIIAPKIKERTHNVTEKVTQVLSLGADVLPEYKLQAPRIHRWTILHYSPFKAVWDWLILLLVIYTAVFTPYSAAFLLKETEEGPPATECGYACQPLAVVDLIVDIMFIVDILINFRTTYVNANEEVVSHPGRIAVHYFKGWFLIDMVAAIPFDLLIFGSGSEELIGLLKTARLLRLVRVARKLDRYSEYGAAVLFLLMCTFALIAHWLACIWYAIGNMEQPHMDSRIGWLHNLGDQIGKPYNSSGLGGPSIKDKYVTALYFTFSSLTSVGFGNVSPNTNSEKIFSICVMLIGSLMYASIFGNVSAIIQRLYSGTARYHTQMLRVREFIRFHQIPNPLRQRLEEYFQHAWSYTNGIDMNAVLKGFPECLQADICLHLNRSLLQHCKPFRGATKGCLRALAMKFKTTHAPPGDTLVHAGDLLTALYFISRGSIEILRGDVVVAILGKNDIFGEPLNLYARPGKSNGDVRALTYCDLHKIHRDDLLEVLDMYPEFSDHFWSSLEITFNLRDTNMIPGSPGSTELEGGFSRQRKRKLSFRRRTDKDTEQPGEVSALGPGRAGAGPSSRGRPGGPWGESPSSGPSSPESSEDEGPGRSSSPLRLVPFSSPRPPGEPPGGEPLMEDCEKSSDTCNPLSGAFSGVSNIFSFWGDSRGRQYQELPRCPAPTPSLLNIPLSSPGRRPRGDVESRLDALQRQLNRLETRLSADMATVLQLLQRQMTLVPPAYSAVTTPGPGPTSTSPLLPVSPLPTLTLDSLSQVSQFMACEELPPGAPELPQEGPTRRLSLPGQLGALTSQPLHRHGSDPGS
row,SMILES,"hERG current change (%, negative = inhibition) at 10uM"
1,Cc1cc(C)nc(N/N=C/c2cn[nH]c2-c2ccccc2)n1,-6.34%
2,COc1ccccc1N1CCN(C(=O)C2CCCN(c3ncnc4c3nc3n4CCCCC3)C2)CC1 (stereo not drawn),-12.5%
3,COc1ccc(C(=O)NC(C)CCc2ccccc2)c(OC)c1 (stereo not drawn),-26.3%
4,Cc1cc(N2CCN(C)CC2)nc2ccc(NC(=S)N3CCC4(CC3)OCCO4)cc12,-34%
5,O=c1cc(Nc2cccc(Br)c2)[nH]c(=O)[nH]1,-11.5%
6,CCOC(=O)c1c(C)[nH]c(C(=O)Nc2ccc(C)c(Cl)c2)c1C,10.8%
7,NC(=O)CSc1nnc(-c2ccco2)n1-c1ccccc1,16.1%
8,CN(Cc1ccccc1)S(=O)(=O)c1ccc(Cl)c(C(=O)O)c1,9.33%
9,COCCn1cnc2c1c(=O)n(CC(=O)NN)c(=O)n2Cc1ccccc1,8.95%
10,O=C(COc1ccc(Br)cc1Br)NC1CCCC1,12.9%
11,Cc1ccc(F)c(NC(=O)C2CCCCC2C(=O)O)c1 (stereo not drawn),8.23%
12,CC(C)(CC(=O)O)CC(=O)N1CCCN(c2nccc(C(F)(F)F)n2)CC1,17.8%
13,Cc1ccccc1OCC(=O)Nc1ccc(N2CCN(C(=O)C(C)C)CC2)c(Cl)c1,-31.2%
14,Cc1ccc(NC(=O)/C=C/C(=O)O)c([N+](=O)[O-])c1,-67%
15,CCOC(=O)C1CCCN(c2c(N3CCC(N4CCCCC4)CC3)c(=O)c2=O)C1 (stereo not drawn),-0.665%
16,O=C(c1ccc2n[nH]nc2c1)N1CCN(c2ccc(C(F)(F)F)cn2)CC1,-26.7%
17,CSc1ccccc1C(=O)C1CCCN(Cc2ccccn2)C1 (stereo not drawn),-12.6%
18,CCCn1nnnc1NCc1ccc(C(C)C)cc1,4.94%
19,CCOC(=O)C1(CCCc2ccccc2)CCN(C(=O)CCn2cncn2)CC1,-56.4%
20,O=C1c2ccccc2C(=O)C1(CO)c1ccccc1,27.7%
21,O=C(c1cc(COc2c(F)cccc2F)on1)N1CCCCCC1,4.46%

row,SMILES,"hERG current change (%, negative = inhibition) at 10uM"
1,Cc1sc(-c2ccncc2)nc1OC(=O)c1cc(Cl)cc(Cl)c1,10.2%
2,COc1ccc(CNn2c(-c3cccc(C)c3)nc3ccccc3c2=O)cc1OC,-73.6%
3,CC1=NN(c2ccccc2)C(=O)/C1=C/c1ccc[nH]1,-7.74%
4,CCOC(=O)Cc1csc(NC(=O)Cc2ccccc2)n1,1.37%
5,COc1ccc(NC(=O)CCc2nc3ccccc3s2)c(OC)c1,-0.68%
6,CC1=NN(C(=O)c2ccccc2Cl)C(O)(c2cccnc2)C1 (stereo not drawn),17.8%
7,O=C(N/N=C\c1cc(Br)cs1)c1ccncc1,-6.73%
8,O=C(O)CN1CCN(Cc2ccccc2F)C1=O,24.7%
9,COc1ccc(N2CCN(C(C)=C3C(=O)c4ccccc4C3=O)CC2)cc1,-53.3%
10,Nc1cc(=O)nc(SCC(=O)Nc2cccc3ccccc23)n1CCc1ccccc1,-7.07%
11,COc1cccc(C(=O)Cn2c(Br)nc3c2c(=O)n(C)c(=O)n3C)c1,-13.1%
12,COc1ccccc1NC(=S)N(CCCN(C)C)Cc1cc2cc3c(cc2[nH]c1=O)OCO3,33.3%
13,CCOC(=O)N1CCN(CC(=O)Nc2cccc(Br)c2)CC1,-18.9%
14,CCOC(=O)C1(CC2CC2)CCN(Cc2ccc3cccc(F)c3n2)CC1,-48.3%
15,CCOc1cc(/C=N/NC(=O)CSc2cccc3cccnc23)ccc1O,9.6%
16,CCN1CCc2c(sc(NC(=O)COc3ccccc3)c2C(=O)OC)C1.Cl,-62.6%
17,COc1ccc(CN(C)C(=O)c2ccccc2Sc2ccccc2C#N)c(OC)c1,0.887%
18,N#Cc1c(N)nc2c(c1-c1ccccc1)CCCC2,-1.63%
19,C=Cc1ccc2c(c1)N(C)C(=C)S2.I,19.7%
20,C/C(=N/NC(N)=S)c1cc2ccc(O)cc2oc1=O,21.7%
21,COc1ccccc1-n1c(O)c(C=NCCN2CCNCC2)c(=O)[nH]c1=O,14.4%

row,SMILES,"hERG current change (%, negative = inhibition) at 10uM"
1,Cc1nc(NNC(=O)c2ccc([N+](=O)[O-])cc2)cc(-c2ccccc2)n1,-50.8%
2,CCCS(=O)(=O)c1nc(S(=O)(=O)c2ccc(C)cc2)c(N2CCc3ccccc3C2)s1,5.34%
3,Cc1cccc(NC(=O)COc2coc(CN3CCc4ccccc4C3)cc2=O)c1,-8.19%
4,CC(NC(=O)CCNC(=O)c1ccccc1Cl)c1ccc(-n2ccnc2)cc1 (stereo not drawn),-17.8%
5,COc1cccc(CN2CCN(C3CCN(c4ccccc4F)CC3)CC2CCO)c1 (stereo not drawn),-74.9%
6,O=C1c2ccccc2NC(c2ccc(O)cc2)N1Cc1ccco1 (stereo not drawn),-24.3%
7,Cl.O=C(O)c1ccc(CNCc2ccccc2F)cc1,5.98%
8,CCOC(=O)c1c(-c2ccccc2)oc2cc(CN(C)C)c(O)c(CN(C)C)c12,-41.5%
9,COc1ccc2oc(=O)c(C(=O)N3CCN(C(=O)c4ccco4)CC3)cc2c1,-12.9%
10,O=C(Nc1cccc(-c2nnn(CC(=O)N3CCc4ccccc4C3)n2)c1)C1CCC1,2.59%
11,CN1CCN(C(=O)C23CCC(C)(c4nc5ccccc5nc42)C3(C)C)CC1 (stereo not drawn),-53.3%
12,COc1ccccc1CN1CCN(C(=O)COc2ccc3ccccc3c2)CC1,-36%
13,CCOc1nc(Nc2ccc([N+](=O)[O-])cc2)nc(NC(C)(C)C)n1,12.2%
14,COc1cc(OC)cc(C(=O)NC2CCN(Cc3nnnn3Cc3ccc(F)cc3)CC2)c1,-3.98%
15,COc1ccc(OCCOCC(O)CN2CCOCC2)cc1.Cl (stereo not drawn),4.55%
16,CCN(CC)S(=O)(=O)c1ccc(N2CCN(c3ccccc3O)CC2)nc1,-52.8%
17,CN(C)CC1CCCCC1OC(=O)c1ccc(Cl)cc1Cl.Cl (stereo not drawn),-56.5%
18,COc1cc(OC)cc(C(=O)NC(C(=O)Nc2ccc3c(c2)OCCO3)C(C)C)c1 (stereo not drawn),-11%
19,NC(=O)Cn1cc(C(=O)C(=O)N2CCOCC2)c2ccccc21,1.6%
20,Fc1ccc(NC(=S)NCc2cccnc2)cc1,13.1%
21,Oc1c(C(c2ccco2)N2CCC3(CC2)OCCO3)sc2ncnn12 (stereo not drawn),1.38%

row,SMILES,"hERG current change (%, negative = inhibition) at 10uM"
1,COc1ccc(S(=O)(=O)NCC(c2cccnc2)N2CCN(C)CC2)cc1C (stereo not drawn),-62.9%
2,Cc1ccc2nc(N3CCN(CCO)CC3)nc(-c3ccccc3)c2c1,-54.4%
3,COc1ccccc1C1=NOC(C)(c2sc(-c3ccccc3)nc2C)C1 (stereo not drawn),21.7%
4,CC(C)Cn1cnc2sc3c(c2c1=N)CCCC3,-25.2%
5,Cc1cc(Br)ccc1NC(=O)CN(C)C(=O)c1ccc(-n2cncn2)c([N+](=O)[O-])c1,-64.4%
6,Cc1ccc(N2C(=O)Nc3ccc(Br)cc3C2(O)C(=O)NCCN(C)C)cc1C (stereo not drawn),21.4%
7,N/C(=N\OC(=O)c1cc(Br)ccc1Cl)c1ccccn1,13.1%
8,COc1ccc(C2N=C(N)N=C(N)N2c2ccccc2OC)cc1OC.Cl (stereo not drawn),-11.7%
9,CCC1=NN(C(=O)Cc2ccc([N+](=O)[O-])cc2)C(O)(c2ccncc2)C1 (stereo not drawn),-11.9%
10,Cc1ccc(C(=O)OCC(=O)c2ccc(S(=O)(=O)N3CCCCC3)cc2)o1,-20.3%
11,O=C(c1ccc(-n2ccnc2)cc1)N1CCCC(CO)(Cc2cccc(Cl)c2)C1 (stereo not drawn),-60.4%
12,O=C(NC1CCCCC1)C1COc2ccccc2O1 (stereo not drawn),-7.19%
13,Cc1oc2cc3c(C(=O)N4CCCCC4)c(C)oc3cc2c1C(=O)N1CCCCC1,5.17%
14,CCOC(=O)c1c(NC(=O)COC(=O)Cc2c[nH]c3ccccc23)sc(C(=O)N(C)C)c1C,-62.5%
15,Cc1ccc(N2CC(C(=O)N3CCN(c4ccccc4)CC3)CC2=O)cc1 (stereo not drawn),-17.6%
16,CCOC(=O)C1(Cc2cccc(F)c2)CCN(Cc2ccon2)CC1,3.48%
17,CCOC(=O)N1CCN(C(=O)CSCC(=O)Nc2nc(-c3cccs3)cs2)CC1,-31.4%
18,CCN(CC)c1nc(N)c([N+](=O)[O-])c(NCCO)n1,12.1%
19,COC(=O)C1CCN(C(=O)c2cc3ccccc3oc2=O)CC1,-7.44%
20,CN(CCNC(=O)c1cn(C)c2ccc(S(=O)(=O)N(C)C)cc2c1=O)CCc1ccccc1,-27.1%
21,Cc1[nH]n(-c2ccccc2)c(=O)c1/C=N/NC(=O)c1cccc(F)c1,20.1%
